Shown are actives, neighbours in structure and some others; about 1.4% of the full set was active somewhere.
OPRM1-OPRD1 inv: mu-delta opioid heterodimer inverse agonism; cell-based MOR-DOR heterodimer luminescence; inhibition, % at 9.3 µM; 0.21% of 340,000 active; AID 504357; in the data active = inhibition above about 22%, passing the limit was not always enough;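 also: 0% = cells with DMSO and 100% = wells without cells with DMSO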
OPRM1-OPRD1 ag: agonists of human mu-delta opioid receptor heterodimerization. P35372+P41143. cells, OPRM1-OPRD1 heterodimerization, luminescence. activation, % at 9.3 µM. 0.3% of 340,000 active;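 also: 0% = vehicle-treated cells and 100% = reference agonist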
HTR5A ag: activates human HTR5A in OPRM1-OPRD1 agonist counter-screen | HTR5A agonist assay, luminescence, cell-based | activation, % at 9.3 µM | 0.61% of 340,000 active | AID 504692; in the data active = activation mostly above about 9.5%, no sharp cut-off; inactive = mostly below about 7.6%;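 also: 0% = cells with vehicle only and 100% = reference agonist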
beta cell repl: inducers of beta-cell replication in MIN6 cells; proliferation, % at 10 µM; 0.29% of 330,000 active; MIN6 cells proliferation, ATPlite luminescence, 48 h; cells starved in 0.2% serum; 100% = growth in 10% serum;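 active = compounds whose signal lies at least 3.5 SD above the mean of all wells on their plate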;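 also: 0% = DMSO-treated cells in low-serum medium and 100% = 10% serum control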
pCIP destab: lowers stability of the mouse p/CIP coactivator protein; Q05BA5; F442A p/CIP-EGFP cells, EGFP fluorescence, 16 h; decrease of EGFP signal, % at 10 µM; 0.01% of 290,000 active; AID 1984;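 active = EGFP signal decrease of at least 30% at 10 µM or well 3 SD below plate mean, unless failing retest; inactive = the rest, including hits failing retest or dose response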
Target sequence (Q05BA5 1-1403): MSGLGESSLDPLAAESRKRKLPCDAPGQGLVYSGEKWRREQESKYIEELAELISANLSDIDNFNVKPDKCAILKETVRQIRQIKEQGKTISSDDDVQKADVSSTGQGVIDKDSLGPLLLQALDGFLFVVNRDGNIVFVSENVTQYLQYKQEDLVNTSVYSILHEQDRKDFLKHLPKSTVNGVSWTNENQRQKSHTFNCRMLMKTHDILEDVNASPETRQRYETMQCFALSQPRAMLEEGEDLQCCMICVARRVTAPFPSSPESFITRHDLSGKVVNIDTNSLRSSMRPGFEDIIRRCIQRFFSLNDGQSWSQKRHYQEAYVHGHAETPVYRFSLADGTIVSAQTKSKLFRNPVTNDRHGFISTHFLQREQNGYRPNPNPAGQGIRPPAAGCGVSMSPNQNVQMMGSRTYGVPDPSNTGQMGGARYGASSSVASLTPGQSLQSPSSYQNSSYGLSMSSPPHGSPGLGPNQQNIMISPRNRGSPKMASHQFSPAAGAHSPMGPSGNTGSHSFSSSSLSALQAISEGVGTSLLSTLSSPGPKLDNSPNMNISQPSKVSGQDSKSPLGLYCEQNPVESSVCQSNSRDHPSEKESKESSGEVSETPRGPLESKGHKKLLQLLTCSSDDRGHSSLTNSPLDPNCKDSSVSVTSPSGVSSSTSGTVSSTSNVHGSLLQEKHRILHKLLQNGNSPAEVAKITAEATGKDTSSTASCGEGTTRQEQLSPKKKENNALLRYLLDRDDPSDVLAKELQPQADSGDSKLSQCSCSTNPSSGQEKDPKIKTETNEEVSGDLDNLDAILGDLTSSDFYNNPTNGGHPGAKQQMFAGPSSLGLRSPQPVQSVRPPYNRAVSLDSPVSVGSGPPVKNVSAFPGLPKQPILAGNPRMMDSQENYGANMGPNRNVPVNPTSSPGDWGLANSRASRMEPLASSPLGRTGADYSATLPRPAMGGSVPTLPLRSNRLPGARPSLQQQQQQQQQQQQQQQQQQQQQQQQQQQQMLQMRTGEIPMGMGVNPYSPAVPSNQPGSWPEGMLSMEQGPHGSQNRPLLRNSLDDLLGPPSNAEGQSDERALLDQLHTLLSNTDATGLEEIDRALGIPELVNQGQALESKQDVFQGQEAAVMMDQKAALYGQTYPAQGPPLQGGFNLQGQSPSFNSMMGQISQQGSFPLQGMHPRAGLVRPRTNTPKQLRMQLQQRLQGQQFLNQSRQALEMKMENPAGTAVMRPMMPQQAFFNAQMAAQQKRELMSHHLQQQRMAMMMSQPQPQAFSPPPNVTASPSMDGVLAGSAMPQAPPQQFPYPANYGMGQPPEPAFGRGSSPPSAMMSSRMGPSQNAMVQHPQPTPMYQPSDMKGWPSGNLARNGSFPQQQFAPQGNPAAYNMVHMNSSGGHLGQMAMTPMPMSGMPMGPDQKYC
HTR5A inv ag: counter-screen for OPRM1-OPRD1 inverse agonists: human HTR5A inverse agonism; P47898; HTR5A cell line, luminescence; inhibition, % at 9.3 µM; 0.083% of 340,000 active; AID 504634; in the data active = inhibition mostly above about 23%, no sharp cut-off; inactive = mostly below about 18%;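 also: 0% = cells with DMSO and 100% = no-cell wells with DMSO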
MOR-DOR ag conf: OPRM1-OPRD1 heterodimer agonism, confirmation; shares compounds with OPRM1-OPRD1 ag; cells, MOR-DOR heterodimerization, luminescence complementation; activation, % at 9.3 µM; 45% of 830 active; AID 504904;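 also: 0% = vehicle-treated cells and 100% = reference agonist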
HTR5A ag counter: HTR5A agonism, opioid heterodimer counter-screen. shares compounds with OPRM1-OPRD1 ag. HTR5A agonist counterscreen, cell luminescence. activation, % at 9.3 µM. 8% of 830 active; in the data active = activation above about 17%;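 also: 0% = vehicle-treated cells and 100% = reference agonist response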
* = called active by the depositor; i = inactive; . = no result shown. Rule as the data show it, unless noted: active = activation above about 18%; inactive = the rest.

SMILES	OPRM1-OPRD1 inv	OPRM1-OPRD1 ag	HTR5A ag	beta cell repl	pCIP destab	HTR5A inv ag	MOR-DOR ag conf	HTR5A ag counter
Cn1c(SCC(=O)Nc2ccc(F)cc2)nc2c([nH]c3ccccc32)c1=O	-129	25*	4	-5	-6	-12	18*	5
CCOc1cc(N2CCOCC2)c(OCC)cc1NC(=O)C1CC(=O)N(c2ccc(C)cc2)C1 (stereo unspecified)	8	-2	11	-3	.	-28	.	.
COc1ccc(Cn2nnnc2C(c2cc3cccc(C)c3[nH]c2=O)N2CCN(C)CC2)cc1 (stereo unspecified)	-13	3	0	-2	-13	-4	.	.
O=C(c1sc2ccccc2c1Cl)N(Cc1ccccc1)C1CCS(=O)(=O)C1 (stereo unspecified)	-146	29*	-2	3	0	0	27*	5
Cc1ccc2cc(C(c3nnnn3Cc3ccccc3)N3CCc4ccccc43)c(=O)[nH]c2c1 (stereo unspecified)	-108	20*	-3	-4	-4	-10	60*	-1
CCOc1cc(/C=N/NC(=O)c2ccncc2)ccc1OC(=O)c1ccc([N+](=O)[O-])cc1	-252	45*	9	0	1	-24	13	4
CCCN(CC(=O)Nc1ccccc1OC)C(=O)CSC(=S)N1CCCC1	15	-4	2	-2	.	-5	.	.
CCn1c2ccccc2c(=O)c2ccccc21	3	-1	2	-2	2	12	.	.
COc1ccc2nc3cc(Cl)ccc3c(Nc3cc(C(C)C)c(O)cc3C)c2c1	-110	20*	2	-6	3	-9	15	3
CCSc1nnc2c(n1)OC1(CCCC1)Nc1ccccc1-2	4	-1	-1	8	-7	3	.	.
COc1ccc(/C=C/C(=O)NC(=S)NCCc2ccc(OC)c(OC)c2)cc1	-168	30*	5	4	-5	-5	55*	3
CCOC(=O)c1ccccc1NC(=O)C1CC(=O)N(C2CCCC2)C1 (stereo unspecified)	3	-1	-4	.	.	16	.	.
Cc1ccc(SCCC(=O)OCC(=O)Nc2ccc(C(N)=O)cc2)cc1	10	-3	2	-3	.	-6	.	.
COCCCn1c(N)c(-c2nc3ccccc3n2C)c2nc3ccccc3nc21	i	117*	-2	-2	-16	5	142*	-1
CCOC(=O)C1(CCc2ccccc2)CCN(Cc2c(O)cccc2OC)CC1	i	292*	-2	-6	-4	6	-1	-8
Cc1cccc2cc(C(c3nnnn3Cc3ccccc3)N3CCN(C)CC3)c(=O)[nH]c12 (stereo unspecified)	-185	35*	0	0	-3	0	38*	2
Cc1ccc(C(=O)OCC(=O)NCCN2C(=O)CSC2=O)cc1[N+](=O)[O-]	4	-1	-7	2	.	17	.	.
CCOc1ccccc1NC(=O)c1ccc2c(c1)C(=O)N(CC1CCCO1)C2=O (stereo unspecified)	7	-1	-2	2	-7	-15	.	.
CN(C)C(CNC(=O)c1ccc2nc[nH]c2c1)c1ccccc1 (stereo unspecified)	-126	25*	4	0	-5	-12	7	8
Cc1ccc(C)c(N2N=C(C(=O)OCC(=O)N(C)c3ccccc3)CCC2=O)c1	20	-4	1	-2	.	3	.	.
Cc1ccc(-c2ccc(=O)n(CC(=O)NCCN(CC(C)C)CC(C)C)n2)cc1	5	-1	-1	3	-2	4	.	.
O=C(CN(c1ccccc1)S(=O)(=O)c1ccc(F)cc1)NCc1cccs1	3	-1	-6	-1	.	15	.	.
CCOC(=O)C1(CCOc2ccccc2)CCN(Cc2cnc(SC)nc2)CC1	-155	32*	4	-2	-7	20	2	-2
Cc1ccc(Nc2nc(N/N=C/c3c[nH]c4ccccc34)nc(N3CCOCC3)n2)cc1	-113	19*	1	-3	-18	-4	16	2
O=C(CSc1nnc(CNC(=O)c2cccs2)o1)Nc1cccc(F)c1	4	-1	-2	3	-4	7	.	.
SMILES	OPRM1-OPRD1 inv	OPRM1-OPRD1 ag	HTR5A ag	beta cell repl	pCIP destab	HTR5A inv ag	MOR-DOR ag conf	HTR5A ag counter
CC(C)C(=O)NC(C)C(c1cccs1)N1CCN(c2ccccc2)CC1 (stereo unspecified)	-177	30*	7	-1	4	-29	29*	4
NCCNc1ccc(C(=O)N2c3ccccc3Sc3ccccc32)cc1[N+](=O)[O-]	-25	5	3	-4	4	3	.	.
O=C(CC1(O)C(=O)N(Cc2ccccc2)c2ccccc21)c1ccc2c(c1)OCO2 (stereo unspecified)	9	-2	1	-4	-4	13	.	.
Cc1cc(NC(=O)CN2CCc3ccccc3C2)nc2c1c(=O)oc1ccccc12	i	518*	-3	-6	-12	8	-4	5
O=S(=O)(c1ccc(Cl)c2ccccc12)N1CCCC1	-17	3	2	-1	-13	-7	.	.
CC(C)c1ccc(NC(=O)N(CCc2nc3ccccc3[nH]2)C2CCCC2)cc1	-148	25*	2	-6	4	-9	37*	0
COc1ccc(C)cc1NC(=O)C1CCN(S(C)(=O)=O)CC1	3	-1	-6	2	-26	23	.	.
O=c1c2ccc(Cl)cc2[nH]c(=S)n1Cc1cccnc1	-297	62*	-8	-2	-5	18	54*	0
CCN(Cc1ccccc1)S(=O)(=O)c1ccc(C(=O)N(CCCN(C)C)c2nc3cc4c(cc3s2)OCO4)cc1	-138	25*	3	-7	-9	-8	0	-3
CSCCCNC(=O)c1ccc(OC2CCN(CCc3ccccc3)CC2)cc1	-110	22*	0	-2	-9	-12	32*	2
CC[C@@H](C)[C@@H]1CN([C@@H](CN2CCC[C@H]2CN2C(N)=NC[C@H]2C(C)C)C(C)C)C(=N)N1CCc1ccc(Cl)c(Cl)c1	i	205*	-1	-3	.	4	72*	0
O=C(NC(=S)NNC(=O)c1ccccc1[N+](=O)[O-])c1ccc(Br)cc1	6	-1	1	-3	-3	-7	.	.
CC(C)N(C(=O)[C@H]1CC(CC(=O)NCc2cccc(C(F)(F)F)c2)C(=O)N2CCc3c([nH]c4ccccc34)[C@]12C)C(C)C (stereo partly specified)	-28	6	-2	-5	.	9	.	.
COc1ccccc1OCC(=O)Nc1ccc(S(=O)(=O)N(C)c2ccccc2)cc1	0	0	0	-4	-25	1	.	.
COC(=O)c1ccccc1NC(=O)c1ccc(Cn2cc(Cl)cn2)o1	-113	19*	-1	-2	0	-12	11	5
O=C(NCCCCc1ccccc1)c1cccc(NC(=O)C2CC2)c1	17	-4	-3	.	.	12	.	.
Cc1cc(/C=C2\SC(=Nc3ccccc3)NC2=O)c(C)n1-c1ccc(S(N)(=O)=O)cc1	i	120*	6	-3	-6	-18	140*	-2

Screening results as filed in PubChem BioAssay.
